In ChEMBL document CHEMBL4513216, “Probing the Open Global Health Chemical Diversity Library for Multistage-Active Starting Points for Next-Generation Antimalarials” (ACS Infect Dis, 2020):
The campaign covered roughly 65,000 compounds. About 2,100 (3.2%) showed an effect of 50% or more. The median lay at about -52%. The entries come from a sample that favours strong results as a whole.

Each molecule was assayed on Plasmodium falciparum (assay: Screen against P. falciparum Asexual Blood Stage (ABS), at 5uM). Settings: tested at 5 uM.
Type: functional, Dd2

How did the INHIBITION turn out when `CC(=O)c1cc(C(=O)N2CC[C@H]3CC[C@@H](C2)N3C)c(=O)[nH]c1C` was run?
The INHIBITION was -102%.

Which INHIBITION does the source give for `Cc1ccc(CN2C[C@@H](OCc3ccccn3)[C@H]3COC[C@H]32)o1` here?
Its INHIBITION is -72.9%.

With `CN(C)C[C@]12COC[C@H]1CN(Cc1ccc3ccccc3n1)C2` as the molecule, how does the INHIBITION read?
Its INHIBITION is 27.2%.

Which INHIBITION does the source give for `c1cc2c(cc1C1(CNC3=NCCN3)CCCC1)OCCO2` here?
The INHIBITION was 81.1%.

`O=C1CO[C@@H]2CNC[C@H]2N1CC1CC1` was tested. Which INHIBITION did it give?
The INHIBITION was -97.4%.

With `CN(C)[C@@H]1CN(C(=O)Cc2ccc(F)cc2)[C@@H]2CCCO[C@H]12` as the molecule, how does the INHIBITION read?
The INHIBITION was -29.9%.

For `COCCCN1CCCC12CCN(Cc1cccnc1OC)CC2`, which INHIBITION is on record?
The INHIBITION was 8.49%.

For `c1cc(COC[C@]23COC[C@H]2CN(Cc2ccncc2)C3)ccn1`, which INHIBITION is on record?
The INHIBITION was -118%.

Which INHIBITION does the source give for `Cc1nc(CN2CCCC(NCCc3ccccc3Cl)C2)no1` (stereo not drawn) here?
Its INHIBITION is 82.3%.

How did the INHIBITION turn out when `Cc1cnc(N2CC[C@H]3[C@H](C[C@@H](CN(C)C)N3C)C2)nc1` was run?
Its INHIBITION is -51.8%.

`O=C(N1CCCO1)[C@]12COC[C@H]1CN(Cc1cccnc1)C2` was tested. Which INHIBITION did it give?
The INHIBITION was -58.8%.

With `Cc1ccc([C@]2(O)CC[C@H]3CN(Cc4cccnc4)C[C@H]32)nc1` as the molecule, how does the INHIBITION read?
Its INHIBITION is -61.7%.

With `Cn1cc(CNC2CC3(CCN(CC4CC4)CC3)c3ccccc32)cn1` (stereo not drawn) as the molecule, how does the INHIBITION read?
Its INHIBITION is 87.6%.

How did the INHIBITION turn out when `CNC(=O)c1cn(C(C)(C)C)c2ncccc12` was run?
The INHIBITION was -148%.

For `Cc1cc(C)c2cc(CNCc3ccco3)c3nn(C)c(=O)n3c2c1`, which INHIBITION is on record?
The INHIBITION was 75.5%.

For `Cc1c(C2SCC(=O)Nc3c2cnn3C(C)(C)C)cnn1C` (stereo not drawn), which INHIBITION is on record?
The INHIBITION was -41.3%.

`O=C(C1CC1)N1CCC2(CC1)OCCO2` was tested. Which INHIBITION did it give?
Its INHIBITION is -77.4%.

Which INHIBITION does the source give for `Cc1noc(C)c1CN1C[C@H](OCC(=O)N(C)C)[C@H]2OCCC[C@H]21` here?
Its INHIBITION is -72.7%.

For `COC[C@H]1CC[C@@H]2[C@@H](CCN2Cc2ccccn2)O1`, which INHIBITION is on record?
Its INHIBITION is -7.67%.

With `CO[C@H]1CCN(C2CCC2)[C@@H]2CN(Cc3ccncc3)C[C@H]12` as the molecule, how does the INHIBITION read?
The INHIBITION was -41.2%.

Which INHIBITION does the source give for `CCS(=O)(=O)N1CCN(CCOC)c2ncccc2C1` here?
Its INHIBITION is -58.7%.

Which INHIBITION does the source give for `CC(C)N(C)C(=O)C1CCC2(CCNCC2)O1` (stereo not drawn) here?
Its INHIBITION is -214%.

For `CCCS(=O)(=O)N1CCOC2(CCCN(Cc3ccccn3)C2)C1` (stereo not drawn), which INHIBITION is on record?
Its INHIBITION is -21.2%.

For `O=C(CN(C1=NCCCCC1)c1ccc(Cl)cc1)c1ccccc1`, which INHIBITION is on record?
The INHIBITION was 75.5%.

How did the INHIBITION turn out when `Cc1c(CNC2CCN(c3ccccc3OC(F)F)C2)cnn1C` (stereo not drawn) was run?
The INHIBITION was 71%.

With `CNCC[C@H]1CC(C)(C)Oc2ccc(OC)cc21` as the molecule, how does the INHIBITION read?
The INHIBITION was 73.8%.

For `CCN1CCN(C(=O)c2cn(Cc3ccccc3)c3ncccc23)CC1`, which INHIBITION is on record?
The INHIBITION was 20.5%.

Which INHIBITION does the source give for `COCC1CC2(CCN(Cc3ccoc3)CC2)CN1C(C)C` (stereo not drawn) here?
The INHIBITION was 71.6%.

`CCOCCCNC(=O)c1cn(C(C)(C)C)c2ncccc12` was tested. Which INHIBITION did it give?
The INHIBITION was -151%.

With `CN1CCCC1c1ccc(N2CCOCC2)cn1` (stereo not drawn) as the molecule, how does the INHIBITION read?
Its INHIBITION is -144%.

With `Cc1c(F)cccc1S(=O)(=O)NC(C)(C)CN` as the molecule, how does the INHIBITION read?
The INHIBITION was 80.9%.

How did the INHIBITION turn out when `O=S(=O)(NC[C@H]1C[C@@H]2CCN1C[C@@H]2CN1CCOCC1)c1ccccc1` was run?
Its INHIBITION is -71.9%.

Which INHIBITION does the source give for `O=C(NC1CCC1)[C@@H]1C[C@@H]2CCN(Cc3ccncc3)C[C@H]2O1` here?
The INHIBITION was -70.1%.

With `CN(C)CCOCc1cncc2c1CCN(C1CCOC1)C2` (stereo not drawn) as the molecule, how does the INHIBITION read?
Its INHIBITION is -63.4%.

Which INHIBITION does the source give for `O=C1CC2(CCN(Cc3cccnc3)C2)CN1c1cccc(F)c1` (stereo not drawn) here?
The INHIBITION was -34.7%.

With `c1ccc(OC[C@@H]2CCC[C@@]23CNCCO3)nc1` as the molecule, how does the INHIBITION read?
Its INHIBITION is 66.9%.

How did the INHIBITION turn out when `CCOCCN1CCN(CC(O)c2cc(Cl)ccc2Cl)CC1` (stereo not drawn) was run?
Its INHIBITION is 78.5%.

Which INHIBITION does the source give for `CS(=O)(=O)N[C@@H]1CN(Cc2ccncc2)C[C@@H]2CCCO[C@@H]21` here?
Its INHIBITION is -73%.

For `COc1ccc(OC)c(CNCc2ccnc(N3CCCCC3)c2)c1`, which INHIBITION is on record?
Its INHIBITION is 75.8%.

With `NC(CC1CCCCC1)c1ccccc1` (stereo not drawn) as the molecule, how does the INHIBITION read?
Its INHIBITION is 55.4%.

Which INHIBITION does the source give for `CN(C)C(=O)[C@H]1CC[C@@H]2[C@@H](CCN2Cc2ccccn2)O1` here?
Its INHIBITION is -43.5%.

With `CS(=O)(=O)N1CCN(CC2CC2)c2ncccc2C1` as the molecule, how does the INHIBITION read?
The INHIBITION was -25.9%.

Which INHIBITION does the source give for `O=C(NCc1cnn2cccnc12)C1CC2(CCNCC2)CN1` (stereo not drawn) here?
Its INHIBITION is -20.8%.

Which INHIBITION does the source give for `Cc1cc(CN(C)C(=O)CN2CCCC2=O)no1` here?
The INHIBITION was -32.3%.

`CCC(O)CN1CCN(C(=O)Cc2c(C)nc(C)[nH]c2=O)CC1` (stereo not drawn) was tested. Which INHIBITION did it give?
The INHIBITION was -143%.

`c1coc(CN2CC[C@@H]3O[C@@H](COCc4ccncc4)CC[C@@H]32)c1` was tested. Which INHIBITION did it give?
The INHIBITION was -70.4%.

Which INHIBITION does the source give for `COCCN1C[C@@H]2[C@@H](OC)CCN(Cc3ccncc3)[C@@H]2C1` here?
The INHIBITION was 24.3%.

Which INHIBITION does the source give for `Cc1noc(C)c1CN1CC[C@H]2C[C@@H](c3ccncn3)O[C@@H]2C1` here?
The INHIBITION was -98.1%.

How did the INHIBITION turn out when `CCN1c2ccc(-c3cncn3CC(=O)NC(C)(C)C)cc2CC1C` (stereo not drawn) was run?
Its INHIBITION is 73.2%.

Which INHIBITION does the source give for `CCC(=O)N1CCC2(CC1)C(=O)N(Cc1cccnc1)CCN2C` here?
Its INHIBITION is 0.961%.

`Cc1cc(-c2cnc(N3CCCC3)nc2C(C)C)on1` was tested. Which INHIBITION did it give?
The INHIBITION was 10.2%.

For `FC(F)(F)c1cccc(C2(CNCc3cc[nH]c3)CCOCC2)c1`, which INHIBITION is on record?
The INHIBITION was 75.1%.

`Cc1nc(CN2C[C@@H]3CN(C(=O)c4ccncc4)C[C@@H]3C2)cs1` was tested. Which INHIBITION did it give?
Its INHIBITION is -67.5%.

Which INHIBITION does the source give for `Cc1nccc([C@@H]2C[C@@H]3CCN(Cc4cccs4)C[C@H]3O2)n1` here?
The INHIBITION was -92.1%.

With `COC(=O)C(CO)NC(=O)c1cn(Cc2ccccc2F)nn1` (stereo not drawn) as the molecule, how does the INHIBITION read?
Its INHIBITION is -19.2%.

For `c1cncc(N2CCOCC3(CCCN(Cc4cccs4)C3)C2)c1` (stereo not drawn), which INHIBITION is on record?
Its INHIBITION is 55.5%.

For `CCN1CCOCC2(C1)CN(C(=O)c1c(C)noc1C)CCO2` (stereo not drawn), which INHIBITION is on record?
Its INHIBITION is -31%.

Which INHIBITION does the source give for `Cc1ccc(N2CCO[C@H]3CN(Cc4cccnc4)C[C@H]32)nn1` here?
Its INHIBITION is -18.3%.

For `Clc1cc(N2CCN3CCCCC3C2)nc2[nH]ccc12` (stereo not drawn), which INHIBITION is on record?
Its INHIBITION is 42.6%.

Which INHIBITION does the source give for `c1cnc(N2CCCC3(CCN(CC4CCC4)C3)C2)nc1` (stereo not drawn) here?
Its INHIBITION is 53.9%.

`O=C(c1cccnc1)N1C[C@H]2CC[C@@H](C1)N(Cc1ncc[nH]1)C2` was tested. Which INHIBITION did it give?
Its INHIBITION is -47.1%.

`CCN(C(C)c1cccc(O)c1)S(=O)(=O)c1cccnc1` (stereo not drawn) was tested. Which INHIBITION did it give?
Its INHIBITION is 76.6%.

How did the INHIBITION turn out when `Cc1nc(CO[C@@H]2CN(Cc3ccccn3)[C@@H]3COC[C@@H]32)cs1` was run?
Its INHIBITION is -6.87%.
